From PubChem BioAssay (NCATS)
Results filed as inconclusive are left out. Calls of active or inactive are those of the source. Calls come from the whole dose curve; as a rule, active = well fitted curve in the direction sought with a large enough effect; inconclusive = small, poorly fitted or top-dose-only effect, or another doubt; inactive = no such curve, though single readings can be large; an effect the other way counts as inactive or inconclusive.

Assays:
[1] = Quantitative High-Throughput drug screen in 47 multiple myeloma cell lines against the NCATS MIPE library collection: KMS20_JCRB cell viability assay (AID 1918973); note: nearly all actives have a fitted effect of over 45% in size; note: potency is the fitted concentration of half-maximal effect
Method in brief: (§1)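 Steps: seed 500 cells per well; pin-transfer MIPE 4.0 library; incubate 48 h at 37C, 5% CO2, humidified; add CellTiter-Glo, 5 min room temperature; read luminescence.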

[2] = Quantitative High-Throughput drug screen in 47 multiple myeloma cell lines against the NCATS MIPE library collection: KMS26_JCRB cell viability assay (AID 1918975); note: nearly all actives have a fitted effect of over 45% in size; note: potency is the fitted concentration of half-maximal effect
Method in brief: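 Viability readout: CellTiter-Glo luminescence following 5 min room-temperature incubation with reagent. Prior exposure: 48 h, 37C, humidified 5% CO2, 500 cells per well.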

[3] = Quantitative High-Throughput drug screen in 47 multiple myeloma cell lines against the NCATS MIPE library collection: MMM1_PLB cell viability assay (AID 1918976); note: nearly all actives have a fitted effect of over 35% in size; note: potency is the fitted concentration of half-maximal effect
Method in brief: (§2)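 Viability after 48 h drug exposure was measured as ATP-dependent luminescence. Cells, 500 per well, sat at 37 °C under 5% CO2; DMSO wells set 100%, media-only wells 0%.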

[4] = Quantitative High-Throughput drug screen in 47 multiple myeloma cell lines against the NCATS MIPE library collection: NCIH929_DSMZ cell viability assay (AID 1918978); note: nearly all actives have a fitted effect of over 35% in size; note: potency is the fitted concentration of half-maximal effect
Method in brief: as §2

[5] = Quantitative High-Throughput drug screen in 47 multiple myeloma cell lines against the NCATS MIPE library collection: OCIMY1_PLB cell viability assay (AID 1918979); note: nearly all actives have a fitted effect of over 35% in size; note: potency is the fitted concentration of half-maximal effect
Method in brief: as §2

[6] = Quantitative High-Throughput drug screen in 47 multiple myeloma cell lines against the NCATS MIPE library collection: MM1S_ATCC cell viability assay (AID 1918980); note: nearly all actives have a fitted effect of over 45% in size; note: potency is the fitted concentration of half-maximal effect
Method in brief: as §2

[7] = Quantitative High-Throughput drug screen in 47 multiple myeloma cell lines against the NCATS MIPE library collection: MM1R_ATCC cell viability assay (AID 1918981); note: nearly all actives have a fitted effect of over 35% in size; note: potency is the fitted concentration of half-maximal effect
Method in brief: as §2

[8] = Quantitative High-Throughput drug screen in 47 multiple myeloma cell lines against the NCATS MIPE library collection: LP1_DSMZ cell viability assay (AID 1918982); note: nearly all actives have a fitted effect of over 35% in size; note: potency is the fitted concentration of half-maximal effect
Method in brief: as §2

[9] = Quantitative High-Throughput drug screen in 47 multiple myeloma cell lines against the NCATS MIPE library collection: KMS28PE_JCRB cell viability assay (AID 1918983); note: nearly all actives have a fitted effect of over 35% in size; note: potency is the fitted concentration of half-maximal effect
Method in brief: as §2

[10] = Quantitative High-Throughput drug screen in 47 multiple myeloma cell lines against the NCATS MIPE library collection: L363_DSMZ cell viability assay (AID 1918984); details: L363 myeloma viability, CellTiter-Glo ATP luminescence, 48 h; viability (% of control): at 45.8 µM (top of the series); note: nearly all actives have a fitted effect of over 40% in size; note: potency is the fitted concentration of half-maximal effect
Method in brief: as §2

[11] = Quantitative High-Throughput drug screen in 47 multiple myeloma cell lines against the NCATS MIPE library collection: KMS34_JCRB cell viability assay (AID 1918985); note: nearly all actives have a fitted effect of over 40% in size; note: potency is the fitted concentration of half-maximal effect
Method in brief: as §2

[12] = Quantitative High-Throughput drug screen in 47 multiple myeloma cell lines against the NCATS MIPE library collection: OCIMY5_PLB cell viability assay (AID 1918988); note: nearly all actives have a fitted effect of over 65% in size; note: potency is the fitted concentration of half-maximal effect
Method in brief: as §2

[13] = Quantitative High-Throughput drug screen in 47 multiple myeloma cell lines against the NCATS MIPE library collection: OPM1_PLB cell viability assay (AID 1918989); note: nearly all actives have a fitted effect of over 40% in size; note: potency is the fitted concentration of half-maximal effect
Method in brief: as §2

[14] = Quantitative High-Throughput drug screen in 47 multiple myeloma cell lines against the NCATS MIPE library collection: SKMM1_PLB cell viability assay (AID 1919863); details: SKMM1 myeloma viability, CellTiter-Glo ATP, 48 h; viability: hits give low values; note: nearly all actives have a fitted effect of over 35% in size; note: potency is the fitted concentration of half-maximal effect
Method in brief: as §2

[15] = Quantitative High-Throughput drug screen in 47 multiple myeloma cell lines against the NCATS MIPE library collection: OCIMY7_PLB cell viability assay (AID 1918987); details: OCI-MY7 myeloma viability, CellTiter-Glo ATP, 48 h; viability (% of DMSO): at 45.8 µM (top of the series); note: potency is the fitted concentration of half-maximal effect; nearly all actives have a fitted effect of over 65% in size
Method in brief: as §2

[16] = Quantitative High-Throughput drug screen in 47 multiple myeloma cell lines against the NCATS MIPE library collection: KMS21BM_JCRB cell viability assay (AID 1918974); details: ATP luminescence, 48 h; viability: at 45.8 µM (top of the series); note: potency is the fitted concentration of half-maximal effect
Method in brief: as §1

[17] = Quantitative High-Throughput drug screen in 47 multiple myeloma cell lines against the NCATS MIPE library collection: MOLP8_DSMZ cell viability assay (AID 1918977); note: nearly all actives have a fitted effect of over 45% in size; note: potency is the fitted concentration of half-maximal effect
Method in brief: as §2

[18] = Quantitative High-Throughput drug screen in 47 multiple myeloma cell lines against the NCATS MIPE library collection: XG6_PLB cell viability assay (AID 1919865); note: potency is the fitted concentration of half-maximal effect; nearly all actives have a fitted effect of over 40% in size
Method in brief: as §2

[19] = Quantitative High-Throughput drug screen in 47 multiple myeloma cell lines against the NCATS MIPE library collection: U266_ATCC cell viability assay (AID 1919864); note: nearly all actives have a fitted effect of over 35% in size; note: potency is the fitted concentration of half-maximal effect
Method in brief: as §2

[20] = Quantitative High-Throughput drug screen in 47 multiple myeloma cell lines against the NCATS MIPE library collection: KMS12PE_JCRB cell viability assay (AID 1918972); note: nearly all actives have a fitted effect of over 30% in size
Method in brief: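 qHTS of the MIPE 4.0 collection: 500 myeloma cells/well, 48 h drug exposure at 37C in 5% CO2, then CellTiter-Glo for 5 min at room temperature before luminescence reading.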

C[C@@H]1[C@H](C)CC[C@]2(C(=O)O)CC[C@]3(C)C(=CC[C@@H]4[C@@]5(C)CC[C@H](O)C(C)(C)[C@H]5CC[C@]43C)[C@@H]12
inactive: Potency [1] | Potency [4] | Potency [6] | Potency [10] | Potency [13]
active: Potency [2] 19.1 µM | Potency [3] 21.5 µM | Potency [5] 54 µM | Potency [7] 21.5 µM | Potency [8] 48.1 µM | Potency [9] 38.2 µM | Potency [11] 34 µM | Potency [12] 1.52 µM | Potency [14] 24.1 µM

CN(C)S(=O)(=O)c1ccc2c(c1)C(=Cc1cc3c([nH]1)CCCC3)C(=O)N2
active: Potency [1] 10.5 µM | Potency [3] 18.7 µM | Potency [4] 18.7 µM | Potency [6] 20.9 µM | Potency [7] 2.96 µM | Potency [9] 20.9 µM | Potency [11] 5.9 µM | Potency [15] 3.32 µM | Potency [12] 2.09 µM

CCc1cccc(CC)c1NC(=O)N1Cc2[nH]nc(NC(=O)c3ccc(N4CCN(C)CC4)cc3)c2C1
inactive: Potency [3]
active: Potency [1] 14.8 µM | Potency [16] 3.72 µM | Potency [17] 16.6 µM | Potency [4] 16.6 µM | Potency [7] 14.8 µM | Potency [9] 14.8 µM | Potency [15] 10.5 µM | Potency [12] 1.66 µM | Potency [13] 0.833 µM | Potency [14] 2.64 µM | Potency [18] 8.33 µM

COc1ccc(-c2cc3nccn3c(Nc3ncccc3C(N)=O)n2)cc1OC
active: Potency [1] 0.418 µM | Potency [2] 10.5 µM | Potency [3] 10.5 µM | Potency [17] 3.72 µM | Potency [4] 0.935 µM | Potency [6] 14.8 µM | Potency [8] 3.32 µM | Potency [9] 5.9 µM | Potency [15] 0.148 µM | Potency [12] 3.32 µM | Potency [13] 2.09 µM | Potency [19] 16.6 µM | Potency [18] 1.18 µM
inactive: Potency [5] | viability [14] 103%

CN1CCC(COc2cnc(-c3cccc(Cn4nc(-c5cccc(C#N)c5)ccc4=O)c3)nc2)CC1
inactive: Potency [17] | Potency [5] | Potency [9]
active: Potency [1] 0.526 µM | Potency [2] 0.235 µM | Potency [3] 0.059 µM | Potency [4] 0.0526 µM | Potency [6] 0.0743 µM | Potency [7] 18.7 µM | Potency [8] 18.7 µM | Potency [15] 0.059 µM | Potency [12] 0.0469 µM | Potency [13] 16.6 µM | Potency [19] 20.9 µM | Potency [18] 0.0332 µM

CN1c2ccccc2C(=O)N2CCc3c([nH]c4ccccc34)C21 (stereo not given)
inactive: Potency [20] | Potency [5] | Potency [7] | Potency [8] | Potency [9] | Potency [12] | viability [14] 100%
active: Potency [6] 10.5 µM | Potency [15] 20.9 µM | Potency [19] 16.6 µM | Potency [18] 14.8 µM

Cc1cnc(Nc2cccc(CN3CCOCC3)c2)nc1Nc1cccc(S(=O)(=O)NC(C)(C)C)c1
active: Potency [1] 2.96 µM | Potency [16] 0.833 µM | Potency [2] 18.7 µM | Potency [3] 18.7 µM | Potency [17] 2.96 µM | Potency [4] 1.87 µM | Potency [7] 10.5 µM | Potency [8] 14.8 µM | Potency [9] 14.8 µM | Potency [10] 5.26 µM | Potency [11] 3.32 µM | Potency [15] 1.05 µM | Potency [12] 3.72 µM | Potency [13] 1.48 µM | Potency [14] 7.43 µM | Potency [18] 1.18 µM
inactive: Potency [19]

CC(=O)Nc1cccc(-n2c(=O)n(C3CC3)c(=O)c3c(Nc4ccc(I)cc4F)n(C)c(=O)c(C)c32)c1
inactive: Potency [2] | Potency [8] | Potency [11] | Potency [12]
active: Potency [1] 0.0118 µM | Potency [16] 0.0332 µM | Potency [3] 7.43 µM | Potency [4] 0.0187 µM | Potency [5] 0.0033 µM | Potency [9] 8.33 µM | Potency [10] 5.9 µM | Potency [15] 0.0132 µM | Potency [13] 0.296 µM | Potency [14] 3.72 µM | Potency [18] 0.332 µM

C[C@H]1COC2=C1C(=O)C(=O)c1c2ccc2c1CCCC2(C)C
inactive: Potency [10]
active: Potency [1] 10.5 µM | Potency [2] 29.6 µM | Potency [3] 13.2 µM | Potency [17] 20.9 µM | Potency [6] 26.4 µM | Potency [7] 20.9 µM | Potency [8] 18.7 µM | Potency [15] 13.2 µM | Potency [12] 20.9 µM | Potency [13] 20.9 µM | Potency [14] 14.8 µM

COc1cc(Nc2nc3ccccc3nc2NS(=O)(=O)c2ccc(NC(=O)c3ccc(C)c(OC)c3)cc2)cc(OC)c1
active: Potency [1] 23.5 µM | Potency [2] 11.8 µM | Potency [4] 14.8 µM | Potency [6] 20.9 µM | Potency [12] 4.69 µM | Potency [14] 10.5 µM | Potency [18] 13.2 µM

C[C@@H]1CCO[C@H]2Cn3cc(C(=O)NCc4ccc(F)cc4F)c(=O)c(O)c3C(=O)N12
inactive: Potency [20] | Potency [5]
active: Potency [6] 20.9 µM | Potency [7] 23.5 µM | Potency [9] 23.5 µM | viability (% of control) [10] 92.8% | Potency [12] 20.9 µM | Potency [14] 26.4 µM
